# Results from PubChem BioAssay AID743279 (National Center for Advancing Translational Sciences (NCATS), 2014).
# The whole screen tested about 360,000 compounds, of which about 17,000 (4.7%) were called active. Another 5% or so got no clear call; they are omitted. What follows is part of a selection rich in actives, with near analogues and random picks from the rest. A number with no mark means an inactive call. Cut-off read from the data, not from the text of the source: active = activity change below about -50%; inconclusive = mostly about -30% to -49%; inactive = weaker than that.
# Assay: qHTS for Inhibitors of Inflammasome Signaling: IL-1-beta AlphaLISA Primary Screen
# Conditions: THP-1 LPS/ATP IL-1B secretion, 16 h; at 57.5 µM, active compounds read low
# Outline: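 THP-1 cells pretreated 1 hr with compounds (up to 57.5 uM final), then stimulated with LPS (250 ng/mL final) plus ATP (1.25 mM final); secreted IL-1B measured by AlphaLISA after 16 hr, decreased signal indicating inhibition.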
# % is set by controls: 0 for no effect and ±100 for the full control effect.
row,SMILES,activity change
1,COCCNC(=O)C1(C)CCCN(Cc2cccc(F)c2)C1 (centres undefined),-12.6%
2,O=C(CCl)Nc1ccc(Sc2ccc(NC(=O)CCl)cc2)cc1,-101% (active)
3,O=C(CN1CCSCC1)N/N=C/c1ccc(F)cc1,-9.62%
4,CC12CCC(=O)N1C(C(=O)Nc1ccc(F)c(F)c1F)CS2 (centres undefined),6.07%
5,CN1OC[C@@H]2CN(S(=O)(=O)c3cccc(C(F)(F)F)c3)[C@H](c3ccc(-c4cc5ccccc5o4)cc3)C[C@@H]21,-0.573%
6,COc1ccc(C(C)(O)c2nc(-c3ccc(C)c(C)c3)cs2)cc1 (centres undefined),22%
7,CCCCCCCCCCOC(=O)Cn1c(COc2cccc(OC)c2)[n+](C)c2ccccc21,-79.3% (active)
8,C[C@@H]1CN([C@@H](C)CO)C(=O)c2cc(NS(C)(=O)=O)ccc2O[C@@H](C)CCCCO[C@H]1CN(C)C(=O)Nc1ccc2c(c1)OCO2,-2.98%
9,N#C/C(=C(\O)CCl)c1nnc2n1CCCCC2,4.27%
10,CC1(C(=O)NCc2ccccc2)CSCC(=O)N1CCCn1ccnc1 (centres undefined),-3.98%
11,COCC(=O)N(C)C[C@H]1Oc2cc(Br)ccc2S(=O)(=O)N([C@H](C)CO)C[C@H]1C,20.9%
12,CCNc1c(NS(=O)(=O)c2ccc(C3CCCCC3)cc2)c(=O)oc2ccccc12,29.7%
13,Nc1ncnc2c1ncn2[C@@H]1O[C@H](CNC(=O)[C@H](N)Cc2cccnc2)[C@@H](O)[C@H]1O,-4.6%
14,CCCCn1nnnc1C1(C)CCC(=O)N1Cc1ccc(OC)c(OC)c1 (centres undefined),0%
15,O=c1[nH]cnc2c1c(-c1ccccc1)cn2-c1ccc(F)cc1,-91.8% (active)
16,CCO/N=C(/C)c1c(O)cc(-c2ccccc2)n(-c2ccccc2)c1=O,17.3%
17,CC(=O)NC(CC(=O)Nc1nc(-c2ccccc2)c(C(C)=O)s1)c1ccccc1 (centres undefined),-10.6%
18,Cc1nc(SCC(=O)c2ccccc2)c([N+](=O)[O-])[nH]1,23.3%
19,Nc1nc(Nc2ccccc2F)nc(NC2CCCCC2)c1[N+](=O)[O-],-71.1% (active)
20,O=C(NC1CCCCC1)C(c1cc2ccccc2o1)n1c(=O)c(-c2ccco2)nc2ccccc21 (centres undefined),-2.14%
21,CCN1C[C@@H]2[C@@H]3C(=O)N(Cc4ccccc4)C(=O)[C@@H]3[C@](C)(C1=O)N2C(=O)c1ccc(C(C)(C)C)cc1,0%
22,COC(C/C=C/C(=O)[C@@H](C)OCc1ccccc1)OC,-95.4% (active)

row,SMILES,activity change
1,CCc1ccc(NC(=O)CN2CCC(C(=O)c3ccc(OC)cc3)CC2)cc1,-20.7%
2,CSc1ccc(CNC(=O)C2(C)CCCN2C)cc1 (centres undefined),-5.74%
3,CCOC(=O)C1(CCOC)CCN(Cc2cc3ccccc3s2)CC1,-8.97%
4,C[C@H]1CN([C@@H](C)CO)C(=O)c2cc(-c3ccccc3F)cnc2O[C@H]1CN(C)C(=O)C1CCOCC1,13.6%
5,CO[C@@H]1CN(C)C(=O)c2cc(NC(=O)C3CC3)ccc2OC[C@H](C)N(C(=O)CN2CCOCC2)C[C@@H]1C,11%
6,CCOC(=O)C1=CC[C@@H](c2ccccc2)N(S(=O)(=O)c2ccc(C)cc2)[C@H]1c1cccc(OC)c1,2.13%
7,CCOc1ccc(S(=O)(=O)NCC2CCCO2)cc1 (centres undefined),6.01%
8,Cc1ccc2nc(-c3ccco3)c(Cc3cccc(Cl)c3)n2c1,-21.3%
9,COc1ccc2c(c1)CCC/C2=N\OC(=O)c1ccccc1F,-13.5%
10,CCOc1cc2[nH]c(=S)n(Cc3ccc(C(=O)NCCOC)cc3)c(=O)c2cc1OCC,0%
11,CC[C@@H]1CC2=C(C(=O)OC(C)(C)O2)[C@@H](CC)O1,22.9%
12,Nc1nc(NCC2CCCO2)nc(Nc2ccccc2F)c1[N+](=O)[O-] (centres undefined),0%
13,O=C(/C=C/c1ccccc1)c1ccccc1O,-85.5% (active)
14,CC(C)(C)c1nnc2sc(SCC(O)=C(C#N)c3nc4ccccc4[nH]3)nn2c1=O,20.2%
15,NC1=CC(=O)C(=O)c2cccnc21,-59.7% (active)
16,O=C(CN1CCN(Cc2ccccc2)CC1)Nc1ccc(F)c(F)c1,-7.81%
17,Oc1cccc(C2c3[nH]c4ccccc4c3CCN2Cc2cnn(-c3ccccc3)c2)c1 (centres undefined),-64% (active)
18,O=C(Nc1ccc(F)cc1)N1CCCC(c2nc3c(nnn3Cc3ccccc3Cl)c(=O)[nH]2)C1 (centres undefined),-15.2%
19,CC1CCC(C(C)C)C(=O)/C1=C\c1ccc(NC(=O)CCC(=O)O)cc1 (centres undefined),0%
20,CCN(CC)S(=O)(=O)c1ccc(N2CCOCC2)c(NC(=O)C2COc3ccccc3O2)c1 (centres undefined),-0.208%
21,O=C(CSc1ccccc1F)NC1CCS(=O)(=O)C1 (centres undefined),-10.4%
22,CCCCNC(=O)CCn1c(=O)c2ccccc2n(Cc2cc(C)ccc2C)c1=O,-9.41%
